Laboratory results from PubChem BioAssay (EPA / NIEHS).
The source made the active and inactive calls. Rule for the calls: active = hit-call score of the fitted dose curve at least 0.9, where 1 is the maximum; inactive = score below 0.9.

How the values were obtained:
Conditions in all cases: primary human HUVEC with PBMC; actives raise or lower the signal
[1] = read-out: Macrophage colony-stimulating factor (MCSF), CSF1 (gene 1435); assay: BSK_LPS_MCSF: BioMAP Diversity Plus: LPS Assay for Macrophage colony-stimulating factor (MCSF) Biomarker Activity (AID 2283083)
Summary of the method: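 Compound is added to a human vascular primary co-culture of umbilical vein endothelium and blood mononuclear cells. After 24 h, M-CSF is quantified by ELISA. Signal changes are fitted in both directions against DMSO.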

[2] = read-out: Tissue Factor, F3 (gene 2152); assay: BSK_LPS_TissueFactor: BioMAP Diversity Plus: LPS Assay for Tissue Factor Biomarker Activity (AID 2283084)
Summary of the method: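 In this co-culture system of umbilical vein endothelium with PBMC, stimulated with LPS, cell-surface CD142 is detected by ELISA at 24 h. Endpoint values derive from bidirectional fitting, DMSO serving as baseline.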

[3] = read-out: Tumor necrosis factor (Homo sapiens) (UniProt P01375); assay: BSK_LPS_TNFa: BioMAP Diversity Plus: LPS Assay for Tumour Necrosis Factor alpha (TNFa) Biomarker Activity (AID 2283085);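 for AC50: TNFa protein level quantified by ELISA in the co-culture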
Summary of the method: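 TNFa was quantified by ELISA in LPS-activated co-cultures of human endothelial cells and PBMC, 24 h post-dosing. Both increases and decreases versus DMSO were fitted.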

[4] = read-out: Vascular cell adhesion molecule 1 (VCAM1), VCAM1 (gene 7412); assay: BSK_LPS_VCAM1: BioMAP Diversity Plus: LPS Assay for Vascular cell adhesion molecule 1 (VCAM1) Biomarker Activity (AID 2283086)
Summary of the method: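 VCAM-1 quantified by ELISA in an LPS-activated co-culture of human endothelial cells and peripheral blood mononuclear cells, read 24 h post-treatment. Fitted in both directions versus DMSO; parallel SRB staining flags overt cytotoxicity.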

CD38, CD38 (gene 952) = assay: BSK_SAg_CD38: BioMAP Diversity Plus: SAg Assay for CD38 Biomarker Activity (AID 2283087)
Summary of the method: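 CD38 quantified by ELISA (fluorescence) in a superantigen-activated endothelial cell–PBMC co-culture at 24 h post-dose. Activity fitted in both directions relative to DMSO; parallel SRB and Alamar Blue cytotoxicity read-outs.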

CD69, CD69 (gene 969) = assay: BSK_SAg_CD69: BioMAP Diversity Plus: SAg Assay for CD69 Biomarker Activity (AID 2283089);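 for AC50: cell surface CD69 protein quantified by ELISA with fluorescence detection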
Summary of the method: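 Values derive from bidirectional fitting relative to DMSO vehicle. Cells: umbilical vein endothelium plus peripheral blood mononuclear cells, treated 24 h before fluorescent ELISA for CD69.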

[5] = read-out: Monocyte Chemoattractant Protein-1 (MCP1), CCL2 (gene 6347); assay: BSK_SAg_MCP1: BioMAP Diversity Plus: SAg Assay for Monocyte Chemoattractant Protein-1 (MCP1) Biomarker Activity (AID 2283090)
Summary of the method: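 Values derive from bidirectional fitting of ELISA-measured MCP1 against DMSO controls. Readings were taken 24 h after dosing human vascular endothelial cells co-cultured with peripheral blood mononuclear cells under superantigen stimulation.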

[6] = read-out: E-selectin (Homo sapiens) (UniProt P16581); assay: BSK_SAg_Eselectin: BioMAP Diversity Plus: SAg Assay for Eselectin Biomarker Activity (AID 2283091)
Summary of the method: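 Primary human endothelial cells and peripheral blood mononuclear cells were co-cultured and exposed to chemical for 24 hours. E-selectin levels were then quantified by ELISA, with bidirectional curve fitting normalised to DMSO controls.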

[7] = read-out: Monokine induced gamma interferon (MIG), CXCL9 (gene 4283); assay: BSK_SAg_MIG: BioMAP Diversity Plus: SAg Assay for Monokine induced gamma interferon (MIG) Biomarker Activity (AID 2283092)
Summary of the method: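 Values reflect bidirectional fitting of ELISA-measured MIG against DMSO vehicle, taken 24 h after dosing of a co-culture of human umbilical vein endothelial cells and peripheral blood mononuclear cells.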

CD40, CD40 (gene 958) = assay: BSK_SAg_CD40: BioMAP Diversity Plus: SAg Assay for CD40 Biomarker Activity (AID 2283088)
Summary of the method: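 Fluorescence ELISA read-out of CD40 from umbilical vein endothelium plus peripheral blood mononuclear cells, sampled 24 h after dosing. Values come from bidirectional curve fitting with DMSO as baseline.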

Tumor necrosis factor (Homo sapiens), sequence (P01375 whole entry, looked up): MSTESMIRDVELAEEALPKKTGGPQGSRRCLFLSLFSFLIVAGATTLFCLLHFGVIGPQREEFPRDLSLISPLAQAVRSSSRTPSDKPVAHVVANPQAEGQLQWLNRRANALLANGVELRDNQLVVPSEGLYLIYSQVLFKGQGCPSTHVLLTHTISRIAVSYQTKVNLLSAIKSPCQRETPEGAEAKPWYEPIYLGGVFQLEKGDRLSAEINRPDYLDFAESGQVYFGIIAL
E-selectin (Homo sapiens), sequence (P16581 whole entry, looked up): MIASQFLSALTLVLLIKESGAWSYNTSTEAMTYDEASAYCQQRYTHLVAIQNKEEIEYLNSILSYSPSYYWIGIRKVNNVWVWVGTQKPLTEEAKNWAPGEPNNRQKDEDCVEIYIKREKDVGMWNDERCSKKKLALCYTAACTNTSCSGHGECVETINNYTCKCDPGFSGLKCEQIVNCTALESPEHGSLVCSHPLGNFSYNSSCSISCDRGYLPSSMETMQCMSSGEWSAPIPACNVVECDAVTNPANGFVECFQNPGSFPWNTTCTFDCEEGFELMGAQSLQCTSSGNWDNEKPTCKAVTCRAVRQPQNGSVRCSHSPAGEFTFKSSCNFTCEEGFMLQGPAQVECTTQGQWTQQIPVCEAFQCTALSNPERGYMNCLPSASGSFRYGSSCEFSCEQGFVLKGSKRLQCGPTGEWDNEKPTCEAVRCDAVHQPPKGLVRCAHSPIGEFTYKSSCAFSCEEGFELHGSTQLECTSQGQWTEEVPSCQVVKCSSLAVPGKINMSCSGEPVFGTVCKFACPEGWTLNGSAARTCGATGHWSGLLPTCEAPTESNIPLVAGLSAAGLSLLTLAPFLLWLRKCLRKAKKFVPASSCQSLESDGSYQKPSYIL

## COC(=O)c1ccccc1O
[1]
  outcome: inactive
[2]
  outcome: inactive
[3]
  outcome: inactive
[4]
  outcome: inactive
CD38, CD38 (gene 952)
  outcome: inactive
CD69, CD69 (gene 969)
  outcome: inactive
[5]
  outcome: inactive
[6]
  outcome: inactive
[7]
  outcome: inactive

## O=c1[nH]c2ccc(S(=O)CCN3CCC(Cc4ccc(F)cc4)CC3)cc2o1 (stereo not given)
[1]
  outcome: inactive
[2]
  outcome: inactive
[3]
  outcome: inactive
[4]
  outcome: inactive
CD38, CD38 (gene 952)
  outcome: inactive
CD69, CD69 (gene 969)
  outcome: inactive
[5]
  outcome: inactive
[6]
  outcome: inactive
[7]
  outcome: inactive

## CCCCCCc1ccc(O)cc1O
[2]
  outcome: inactive
[3]
  AC50: 32.6 µM (active)
[4]
  AC50: 32 µM (active)
CD38, CD38 (gene 952)
  AC50: 33 µM (active)
CD40, CD40 (gene 958)
  AC50: 30.6 µM (active)
[5]
  AC50: 27.6 µM (active)
[6]
  AC50: 33.6 µM (active)
[7]
  AC50: 36.8 µM (active)

## CCOCCO
[1]
  outcome: inactive
[2]
  outcome: inactive
[3]
  outcome: inactive
[4]
  outcome: inactive
CD38, CD38 (gene 952)
  outcome: inactive
CD69, CD69 (gene 969)
  outcome: inactive
[5]
  outcome: inactive
[6]
  outcome: inactive
[7]
  outcome: inactive

## COC(=O)CC(=O)OC
[1]
  outcome: inactive
[2]
  outcome: inactive
[3]
  outcome: inactive
[4]
  outcome: inactive
CD38, CD38 (gene 952)
  outcome: inactive
CD69, CD69 (gene 969)
  outcome: inactive
[5]
  outcome: inactive
[6]
  outcome: inactive
[7]
  outcome: inactive

## COC(=O)c1c(Cl)c(Cl)c(C(=O)OC)c(Cl)c1Cl
[1]
  AC50: 20 µM (active)
[2]
  outcome: inactive
[3]
  outcome: inactive
[4]
  outcome: inactive
CD38, CD38 (gene 952)
  outcome: inactive
CD69, CD69 (gene 969)
  outcome: inactive
[5]
  outcome: inactive
[6]
  outcome: inactive
[7]
  outcome: inactive

## CCCCC(CC)COC(=O)c1ccc(C(=O)OCC(CC)CCCC)cc1 (stereo not given)
[1]
  outcome: inactive
[2]
  outcome: inactive
[3]
  outcome: inactive
[4]
  outcome: inactive
CD38, CD38 (gene 952)
  outcome: inactive
CD69, CD69 (gene 969)
  outcome: inactive
[5]
  outcome: inactive
[6]
  outcome: inactive
[7]
  outcome: inactive

## CCCC(=O)OCC
[1]
  outcome: inactive
[2]
  outcome: inactive
[3]
  outcome: inactive
[4]
  outcome: inactive
CD38, CD38 (gene 952)
  outcome: inactive
CD69, CD69 (gene 969)
  outcome: inactive
[5]
  outcome: inactive
[6]
  outcome: inactive
[7]
  outcome: inactive

## Nc1ccc(Nc2ccccc2)cc1
[1]
  AC50: 8.31 µM (active)
[2]
  outcome: inactive
[3]
  AC50: 20 µM (active)
[4]
  AC50: 7.32 µM (active)
CD38, CD38 (gene 952)
  AC50: 3.97 µM (active)
CD69, CD69 (gene 969)
  AC50: 3.97 µM (active)
[5]
  AC50: 9.88 µM (active)
[6]
  AC50: 2.72 µM (active)
[7]
  AC50: 15.7 µM (active)

## CCOC(=O)COc1ccc2c(c1)CC(NCC(O)c1cccc(Cl)c1)CC2 (stereo not given)
[1]
  AC50: 34.5 µM (active)
[2]
  outcome: inactive
[3]
  outcome: inactive
[4]
  AC50: 31.3 µM (active)
CD38, CD38 (gene 952)
  AC50: 29.2 µM (active)
CD69, CD69 (gene 969)
  AC50: 18.3 µM (active)
[5]
  AC50: 27.7 µM (active)
[6]
  outcome: inactive
[7]
  outcome: inactive

## CC(C)CC(C)(O)C#CC(C)(O)CC(C)C (stereo not given)
[1]
  outcome: inactive
[2]
  outcome: inactive
[3]
  outcome: inactive
[4]
  outcome: inactive
CD38, CD38 (gene 952)
  outcome: inactive
CD69, CD69 (gene 969)
  outcome: inactive
[5]
  outcome: inactive
[6]
  outcome: inactive
[7]
  outcome: inactive

## Cc1ccc(O)cc1
[1]
  outcome: inactive
[2]
  outcome: inactive
[3]
  outcome: inactive
[4]
  outcome: inactive
CD38, CD38 (gene 952)
  outcome: inactive
CD69, CD69 (gene 969)
  outcome: inactive
[5]
  outcome: inactive
[6]
  outcome: inactive
[7]
  outcome: inactive

## Cn1c(=O)cc(Oc2ccc(F)cc2F)c2cnc(NCC(C)(C)O)nc21
[1]
  outcome: inactive
[2]
  AC50: 0.58 µM (active)
[3]
  AC50: 5.06 µM (active)
[4]
  outcome: inactive
CD38, CD38 (gene 952)
  outcome: inactive
CD69, CD69 (gene 969)
  outcome: inactive
[5]
  outcome: inactive
[6]
  outcome: inactive
[7]
  outcome: inactive

## O=C(CCCCCCCCc1cccnc1)N1CCC(C=C(c2ccccc2)c2ccccc2)CC1
[1]
  AC50: 11.4 µM (active)
[2]
  AC50: 14.6 µM (active)
[4]
  AC50: 15 µM (active)
CD38, CD38 (gene 952)
  AC50: 8.97 µM (active)
CD40, CD40 (gene 958)
  AC50: 8.35 µM (active)
CD69, CD69 (gene 969)
  AC50: 8.49 µM (active)
[5]
  AC50: 7.42 µM (active)
[6]
  AC50: 7.71 µM (active)
[7]
  AC50: 8.63 µM (active)
